Out of some 290,000 compounds screened, about 50 (0.02%) were called active.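 How the source made its calls: active means displacement of at least 50% at 20 µM, with a fluorescence ratio check between 0.3 and a set limit; inactive means the rest.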 The list comes from a sample in which actives are over-represented; it also holds similar structures and randomly drawn compounds. Results with a measured potency or affinity are listed apart.

The target in the experiment is E3 ubiquitin-protein ligase SIAH1 (Homo sapiens) (UniProt Q8IUQ4). Put plainly: blockers of Siah-1 interaction with plectin peptide – biochemical, fluorescence polarization, rhodamine-plectin, uHTS, primary screen (AID 1817).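 Further: plate controls were Siah plus tracer with DMSO for no effect and tracer alone without Siah for full effect.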 The following applies: Siah-1 / rhodamine-plectin peptide fluorescence polarization; at 20 µM; stronger effect = higher value. A general note: Polarisation of emitted light reports the rotation of a fluorescent probe.
E3 ubiquitin-protein ligase SIAH1 (Homo sapiens), sequence (Q8IUQ4 whole entry, looked up): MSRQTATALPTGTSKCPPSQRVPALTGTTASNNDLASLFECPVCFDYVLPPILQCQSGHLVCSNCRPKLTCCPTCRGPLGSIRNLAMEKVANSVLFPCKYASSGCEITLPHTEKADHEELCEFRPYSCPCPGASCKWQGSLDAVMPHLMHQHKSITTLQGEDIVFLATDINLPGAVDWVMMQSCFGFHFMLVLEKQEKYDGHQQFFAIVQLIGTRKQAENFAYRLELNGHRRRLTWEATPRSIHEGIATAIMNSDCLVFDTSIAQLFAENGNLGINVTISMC
`O=C(N1CCN(c2ccccc2F)CC1)C12CC3CC(CC(C3)C1)C2`: the displacement is -8.1% (inactive). On to `O=C(N/N=C/c1cccnc1)c1ccc2c(c1)OCCO2`, for which the displacement was -2.3% (inactive). Turning to `Cc1ccc(/C=c2\s/c(=C(/C#N)C(=O)N3CCCC3)n(Cc3ccco3)c2=O)s1`, the displacement was -3% (inactive). Take `COC(=O)C(C(=O)OC)C(c1ccccc1)C(C(=O)c1ccccc1)[N+](=O)[O-]` (stereo not given): the displacement was 2% (inactive). In the case of `CCN1CCN(c2cc(N3CCN(C(=O)c4ccco4)CC3)c3c4c(onc24)-c2ccccc2C3=O)CC1`, the displacement is 51.9% (inactive). For the molecule `CCCCNC1=CC(=O)C(=O)c2ccccc21`, the displacement was 60% (active). For `CCc1nnc(NS(=O)(=O)c2ccc(NC(=S)NC(=O)/C=C/c3ccc([N+](=O)[O-])cc3)cc2)s1` the value was 12.8% (inactive); for `CSc1ccc(/C=C/C(=O)N2CCCN(C)CC2)cc1`, 4% (inactive).

On to `COc1ccc(CCC(=O)Nc2ccc(S(=O)(=O)N3CCOCC3)cc2)cc1`, for which the displacement was 1.9% (inactive). Turning to `O=C(NCc1ccccn1)C1CCN(S(=O)(=O)N2CCCC2)CC1`, the displacement is 3.2% (inactive). Turning to `O=C(O)c1nc(-c2ccccc2)n(-c2cccc(C(F)(F)F)c2)n1`, the displacement was -2.9% (inactive). `CCN(CC)CCOC(=O)c1ccc(N/C=C(/C#N)c2nc(-c3ccc4c(c3)OCO4)cs2)cc1`: the displacement is 2.3% (inactive).

Consider `COc1cc(OC)c(OC)cc1CN1CCCC(C(=O)c2sccc2C)C1` (stereo not given), for which the displacement was -6.6% (inactive). `CCCN1C(=O)/C(=C/c2c(NCCCOCC)nc3c(C)cccn3c2=O)SC1=S`: the displacement is -2.4% (inactive).

Take `O=C(Nc1ccc(Nc2ccncc2)cc1)c1ccc(Nc2ccnc3ccc([N+](=O)[O-])cc23)cc1[N+](=O)[O-]`: the displacement was 17.2% (inactive). Consider `CCOC(=O)N1CCN(c2cc(NCCC(=O)O)c3c4c(onc24)-c2ccccc2C3=O)CC1`, for which the displacement was 16.7% (inactive). On to `Nc1ccc(-c2c3ccc(=O)cc-3oc3cc(O)ccc23)cc1C(=O)O`, for which the displacement was 3% (inactive). For the molecule `O=C(Nc1ccc(S(=O)(=O)N2CCOCC2)cc1)c1ccc(F)cc1`, the displacement was 10.6% (inactive). On to `Oc1ccc(/C=N/Nc2cccc3cccnc23)c(O)c1`, for which the displacement was -3.9% (inactive). Take `CCOC(=O)c1ccc(-n2c(O)c(/C=N/NC(=O)C3COc4ccccc4O3)c3ccccc3c2=O)cc1` (stereo not given): the displacement was -6% (inactive). On to `Oc1ccc(Cl)cc1N=Nc1ccccc1`, for which the displacement is 12.6% (inactive). On to `CCCc1nnc(NC(=O)C2CC(=O)N(CCc3ccc(F)cc3)C2)s1` (stereo not given), for which the displacement is 24.3% (inactive).

Take `Oc1ccccc1/C=N/Nc1cccc2cccnc12`: the displacement was -2.4% (inactive). `O=c1cc(-c2ccccc2)[nH]n1-c1ccc([N+](=O)[O-])cc1`: the displacement was -0.2% (inactive). Regarding `CN(C)C(=O)c1ccc2c(c1[N+](=O)[O-])C(=O)c1ccccc1C2=O`, the displacement is 60.6% (active). Regarding `O=c1cc2oc3cc(O)c(O)cc3c(-c3ccccc3[N+](=O)[O-])c-2cc1O`, the displacement was 48.7% (inactive).

As for `COc1ccc(OCCn2c(N)nc3ccccc32)cc1`, the displacement is 3.4% (inactive). For `CC(C)N1CCC(N2CCN(C/C=C/c3ccc(F)cc3)CC2CCO)CC1` (stereo not given) the value was 12% (inactive); for `Nc1c(O)ccc2c1C(=O)c1ccccc1C2=O`, 14.9% (inactive). Then `CC(C)(C)c1nnc(N/N=C/c2ccccc2)n(N)c1=O`, with 51.9% (active). As for `O=C(Nc1ccc(S(=O)(=O)Nc2nccs2)cc1)/C(=C/c1ccccc1Cl)NC(=O)c1ccccc1`, the displacement is 54.4% (active). As to `CC(C)(C)c1ccc(C(CC(=O)O)NC(=O)Cc2ccc(Cl)cc2)cc1` (stereo not given), the displacement was -2.3% (inactive). `Cc1cccc(N2CCN(C(=O)c3ccc(NC(=O)C4CCCO4)cc3)CC2C)c1` (stereo not given): the displacement is 1.8% (inactive). With `COc1cccc(C(C(=O)NC2CCCCC2)N(C(=O)c2cccs2)c2ccc3c(c2)OCO3)c1` (stereo not given), the displacement is -1% (inactive).

Consider `CC(C)(C)C(=O)Nc1ccc(C(=O)Nc2cccc(Oc3ccc(C(=O)O)c(C(=O)O)c3)c2)cc1`, for which the displacement is 24% (inactive). Regarding `COc1ccccc1NC(=O)CN(Cc1ccco1)C(=O)c1ccc(-n2nc(C)cc2C)cc1`, the displacement is -1.4% (inactive). In the case of `CC(C)(C)c1nnc(N/N=C/c2ccc(Br)cc2)n(N)c1=O`, the displacement was 7.3% (inactive). Regarding `NS(=O)(=O)c1ccc(NC(=O)c2ccc(-c3ccccc3)cc2)cc1`, the displacement is 42.1% (inactive). For `CC(SCc1ccccc1)C(=O)Nc1ccccc1Br` (stereo not given) the value was -6.3% (inactive); for `COc1ccc(N2CCN(C(C)C(=O)N3CCc4ccccc43)CC2)cc1` (stereo not given), -5.4% (inactive). Regarding `COc1ccccc1CN1CC(C(=O)N(C)Cc2ccc(C)o2)CCC1=O` (stereo not given), the displacement is -3.9% (inactive). As for `CCN(CC)CCOC(=O)c1ccc(N/C=C(/C#N)c2nc(-c3cccc(OC)c3)cs2)cc1`, the displacement is -5.2% (inactive).

As for `O=C(COC(=O)c1ccc2c(c1Cl)C(=O)c1ccccc1C2=O)NC1CCCCC1`, the displacement was -2.2% (inactive). As for `O=C(NN1C(=O)C2C3C=CC(C3)C2C1=O)c1ccncc1` (stereo not given), the displacement was 3.2% (inactive). Turning to `O=C(NCc1ccco1)/C(=C\c1ccc(F)cc1)NC(=O)c1ccco1`, the displacement is 5.4% (inactive).

In the case of `COc1ccc(CCn2c(N)c(C(=O)NCc3ccco3)c3nc4ccccc4nc32)cc1OC`, the displacement is -1.3% (inactive). Then `CCOC(=O)c1[nH]c2ccccc2c1NC(=O)c1ccc(S(=O)(=O)N2CCCCC2)cc1`, with -3.4% (inactive); and `Cc1cc(CN(C)C(=O)CC2C(=O)NCCN2Cc2ccc(-c3ccccc3)cc2)on1` (stereo not given), with -0.5% (inactive). In the case of `O=C(COC(=O)c1ccc2c(c1[N+](=O)[O-])C(=O)c1ccccc1C2=O)NC1CC1`, the displacement was 76.3% (active). For `COc1ccc(C(=O)N2CCC(O)(c3ccc(Cl)cc3)CC2)cc1OC` the value was -8.7% (inactive); for `O=C(O)Cn1c(=S)sc2ccccc21`, -2.4% (inactive); for `COc1ccc(-c2nc(CN3CCN(Cc4cccc(F)c4)CC3)c(C)o2)cc1`, 13.6% (inactive). Turning to `CC(C)CC(c1nnnn1C(C)C)N1CCN(c2cccc(Cl)c2)CC1` (stereo not given), the displacement was -5.9% (inactive). For the molecule `OCCNC(=S)Nc1ccc2nsnc2c1`, the displacement is -1.1% (inactive). In the case of `COC(=O)c1cc2ccccc2oc1=O`, the displacement is -2.6% (inactive). In the case of `C/C(=N\NC(=O)c1c(Cl)cnn1C)c1cccc(NC(=O)COc2ccccc2)c1`, the displacement was 0.3% (inactive). For the molecule `CCOC(=O)C1(S(=O)(=O)c2ccc(Cl)cc2)CCN(Cc2ccc(C)cc2)CC1`, the displacement is -0.2% (inactive). Turning to `CC1CCc2onc(C(=O)NCc3ccco3)c2C1` (stereo not given), the displacement is 3.6% (inactive). For `COc1ccc(-c2nc3c4ccccc4ccn3c2CN2CCOCC2)cc1OC`, the displacement is 13.8% (inactive). `Cc1nn(C)c(Oc2cccc(C(F)(F)F)c2)c1C=O`: the displacement was -3.5% (inactive). On to `COc1ccc(C(CNC(=O)C(C)c2ccc3cc(OC)ccc3c2)N(C)C)cc1` (stereo not given), for which the displacement is 5.2% (inactive). Take `COCCn1c(C)c(C(=O)O)sc1=S`: the displacement was 2.3% (inactive). In the case of `CCc1nc(Cl)c(C#N)c2c1CCCC2`, the displacement is 3.8% (inactive). On to `Cc1[nH]c2ccccc2c1CCNC(=O)c1ccc2c(c1[N+](=O)[O-])C(=O)c1ccccc1C2=O`, for which the displacement was 22.7% (inactive). For `CC(NC(=O)C(=O)c1cn(CC(=O)N2CCOCC2)c2ccccc12)c1ccccc1` (stereo not given), the displacement is 1.9% (inactive). In the case of `CCO/C=C1\C(=O)N(c2ccccc2)C(=O)c2ccccc21`, the displacement was 1.1% (inactive).

Take `CCN(CC)C(=O)c1ccc2c(c1[N+](=O)[O-])C(=O)c1ccccc1C2=O`: the displacement was 34.3% (inactive). On to `CC1=C(C#N)c2nc(N)c(C#N)c(C)c2/C1=C\c1ccc(OCC(=O)O)c(Cl)c1`, for which the displacement was 0% (inactive). Turning to `O=C(COC(=O)c1ccc2c(c1Cl)C(=O)c1ccccc1C2=O)NC1CC1`, the displacement was -3.3% (inactive).

With `O=C(CSCc1nc2scc(-c3cccs3)c2c(=O)[nH]1)Nc1ccccn1`, the displacement is -4.4% (inactive). Then `Cc1ccc(-n2ncc3c2CC(C)(C)CC3NC(=O)c2ccc[n+]([O-])c2)cc1` (stereo not given), with 4.8% (inactive).

Turning to `Cc1nc(N)sc1-c1csc(Nc2ncccn2)n1`, the displacement is 57.3% (active). For the molecule `COC(=O)CCSc1nc(N2CCOCC2)c2c(c1C#N)CC(C)(C)OC2`, the displacement is 1.2% (inactive). For `CC(=O)Nc1ccc(N=Cc2c(O)c3ccccc3oc2=O)cc1` the value was 1.2% (inactive). Regarding `CCCn1c(=C(C#N)C#N)s/c(=C2\C=Cc3ccccc3N2CC)c1=O`, the displacement was 65.1% (active). Then `C=CCc1cccc2cc(C(=O)Nc3ccc(F)cc3)c(=O)oc12`, with 5.1% (inactive); and `O=c1[nH]c(-c2ccc3c(c2)OCO3)nc2c1sc(=S)n2-c1ccccc1`, with 1.9% (inactive); and `Cc1ccc(NC(=O)CCC(=O)OCc2ccc(Br)cc2)cc1`, with 1.1% (inactive). Turning to `CC(=O)Nc1cccc(Oc2ncccc2[N+](=O)[O-])c1`, the displacement was -3% (inactive). As for `O=C(NCc1ccc(F)cc1)c1cc(-c2cccs2)on1`, the displacement was 3.6% (inactive). Turning to `O=C(CN1C(=O)N/C(=C\c2ccccc2OCc2ccc(C(=O)O)cc2)C1=O)Nc1ccc(F)cc1`, the displacement is 1.1% (inactive).

Take `COc1cc(S(=O)(=O)NC(C)C)ccc1Cl`: the displacement was 3% (inactive).

For the molecule `CCOC(=O)N/N=C\c1ccc(OC(=O)c2ccc3c(c2)OCO3)cc1`, the displacement was 1.3% (inactive). For `COC(=O)c1ccc2c(c1O)C(=O)c1ccccc1C2=O` the value was 71.8% (active); for `Cc1nc(N)sc1-c1csc(Nc2ccccn2)n1`, -1.4% (inactive); for `CCN(CC)CCOC(=O)c1ccc(N/C=C(/C#N)c2nc(-c3ccc(OC)cc3)cs2)cc1`, 8.3% (inactive). For `Cn1c(Cl)c(/C=N/OC(=O)c2ccccc2Cl)c2ccccc21` the value was -1.7% (inactive); for `O=c1cc2oc3cc(O)c(O)cc3c(-c3ccccc3O)c-2cc1O`, 83.3% (active); for `CC(C)(C)c1nnc(N/N=C/c2ccc(O)cc2)n(N)c1=O`, 18.4% (inactive). Consider `O=[N+]([O-])c1cc(Br)c(O)c(C=Nc2ccc(N3CCOCC3)cc2)c1`, for which the displacement was 41.8% (inactive).

These data come from PubChem BioAssay AID1817 (Sanford-Burnham Center for Chemical Genomics, 2009).
